This passage reports growth results from PubChem BioAssay (NCI).

Some test systems named below: NCI-H23 lung; NCI-H226 lung; NCI-H322M lung; HOP-62 NSCLC; NCI-H460 lung; HOP-92 NSCLC; NCI-H522 lung; A549/ATCC NSCLC; 786-0 renal; COLO 205 colon; DU-145 prostate; K-562 leukemia; MALME-3M melanoma; MDA-MB-231 breast; RXF 393 renal; SF-268 CNS; SF-295 CNS; SF-539 CNS; UACC-257 melanoma; M14 melanoma.
What all share (assay): NCI-60 one-dose screen, 48 h (100 = growth as untreated, 0 = no growth, -100 = all killed)
Settings in all cases: 10 µM unless noted

Values joined by “and” are separate entries in the source; they are usually repeats but may differ in a detail not shown here. Equal entries are not always repeated. This is part of a sample that, as a whole, favours compounds with a hit. Of some 83,000 tested, about 20% had one in any assay.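 Activity criterion: percent growth below 10, measured after cells in 96-well plates were exposed to a single compound concentration for 48 hours.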 A number with no mark means an inactive call. Active and inactive are the calls of the source.

For `N#CC(N)c1ccccc1` (centres undefined), the growth in the test with NCI-H23 lung is 109%; in the test with NCI-H226 lung, 100%; in the test on NCI-H322M lung, 113%; in the test with HOP-62 NSCLC, 114%; with NCI-H460 lung, 102%; with HOP-92 NSCLC, 113%. Also, the growth is 109% in the test on NCI-H522 lung; 109% in the test on A549/ATCC NSCLC; 105% with 786-0 renal; 116% in the test with COLO 205 colon; 106% with DU-145 prostate; 116% with K-562 leukemia. In addition, the growth in the test on MALME-3M melanoma was 98.9%; in the test with MDA-MB-231 breast, 108%; with RXF 393 renal it was 112%; in the test on SF-268 CNS, 102%; with SF-295 CNS it was 102%; in the test with SF-539 CNS it was 103%. In addition, the growth in the test with UACC-257 melanoma is 101%; in the test with M14 melanoma it was 99.8%.
With `CC/C(Cc1ccccc1)=C(\c1ccc(OCCN2CCCC2)cc1)c1ccc(OC(=O)NCc2ccccc2)cc1`, the growth with NCI-H23 lung was 90.8%; in the test with NCI-H226 lung, 92.1%; with NCI-H322M lung, 84.9%; in the test on HOP-62 NSCLC, 76.7%; with NCI-H460 lung, -45.2% (active); with HOP-92 NSCLC it was 38.6%. For the same molecule, the growth was 81.5% in the test on NCI-H522 lung; 42.4% in the test on A549/ATCC NSCLC; 20.7% in the test on 786-0 renal; -66.6% (active) in the test with COLO 205 colon; 61.1% with DU-145 prostate; -39.1% (active) with K-562 leukemia. Besides, the growth in the test with MALME-3M melanoma was -59.6% (active); with MDA-MB-231 breast, 51.6%; in the test with RXF 393 renal, 56.5%; in the test with SF-268 CNS, 67.7%; in the test on SF-295 CNS, 86.2%; in the test with SF-539 CNS, 59%. Besides, the values for the growth in the test with UACC-257 melanoma and with M14 melanoma were 58.1% and -60.7% (active), respectively.
Regarding `Cc1ccc(NC2=N[C@]34CC(=O)CC[C@]3(C)[C@H]3CC[C@]5(C)C(=O)CC[C@H]5[C@@H]3C[C@@H]4S2)c(C)c1`, the growth in the test with NCI-H23 lung was 54.2%; with NCI-H226 lung, 72.8%; with NCI-H322M lung, 79.5%; in the test with HOP-62 NSCLC, 45.7%; in the test on NCI-H460 lung, 45.8%; with HOP-92 NSCLC it was 65.9%. Further, the growth in the test with NCI-H522 lung is 24.6%; with A549/ATCC NSCLC it was 61.1%; in the test on 786-0 renal it was 5.54% (active); with COLO 205 colon, 62.4%; with DU-145 prostate it was 25.9%; in the test with K-562 leukemia, 5.33% (active). For the same molecule, the growth with MALME-3M melanoma is 27.3%; in the test on MDA-MB-231 breast, 26.6%; in the test on RXF 393 renal, 28.8%; with SF-268 CNS, 46.9%; in the test on SF-295 CNS it was 63.8%; with SF-539 CNS, 8.46% (active). The results for the growth in the test with UACC-257 melanoma and in the test with M14 melanoma were 65.6% and 37.9%, respectively.
Regarding `NC(=O)c1c(Br)c(Br)c(Br)c(Br)c1C(=O)O` (tested in a mixture with another compound), the growth is 99.9% and 100% in the test with NCI-H23 lung; 99.8% and 98.4% with NCI-H226 lung; 105% and 114% in the test on NCI-H322M lung; 124% and 103% in the test on HOP-62 NSCLC; 111% with NCI-H460 lung; 85.8% and 86% in the test on HOP-92 NSCLC. Also, the growth was 93% and 99.3% in the test on NCI-H522 lung; 102% and 98% with A549/ATCC NSCLC; 109% and 104% with 786-0 renal; 113% and 104% with COLO 205 colon; 112% and 108% with DU-145 prostate; 80.6% and 79.6% with K-562 leukemia. The growth is 102% and 91.1% with MALME-3M melanoma; 87.5% and 94.2% with MDA-MB-231 breast; 106% and 112% in the test on RXF 393 renal; 97.7% and 100% with SF-268 CNS; 97.2% and 98.4% in the test with SF-539 CNS; 98.7% and 105% in the test on UACC-257 melanoma. In addition, the growth with M14 melanoma was 97.1% and 107%.
Regarding `NC(N)=NC(N)=Nc1ccc(Cl)cc1`, the growth in the test with NCI-H23 lung was 103%; in the test on NCI-H226 lung it was 98.5%; in the test on NCI-H322M lung, 109%; in the test with HOP-62 NSCLC it was 112%; in the test with NCI-H460 lung, 106%; in the test on HOP-92 NSCLC, 89.7%. For the same molecule, the growth with NCI-H522 lung was 93.6%; with A549/ATCC NSCLC it was 111%; in the test on 786-0 renal it was 115%; in the test with COLO 205 colon, 112%; in the test on DU-145 prostate, 116%; in the test on K-562 leukemia, 99%. The growth with MALME-3M melanoma was 116%; in the test on MDA-MB-231 breast it was 113%; in the test with RXF 393 renal it was 108%; in the test on SF-268 CNS, 95.4%; in the test with SF-295 CNS it was 98.1%; with SF-539 CNS it was 103%. The growth is 111% with UACC-257 melanoma and 114% in the test with M14 melanoma.
In the case of `CC[C@H](C)[C@H](NC(=O)[C@H]1CCCCN1C)C(=O)N(C)[C@H](CCc1nc(C(=O)N[C@@H](Cc2ccccc2)C[C@H](C)C(=O)O)cs1)C(C)C`, the growth in the test with NCI-H23 lung was 29.9%; in the test with NCI-H226 lung it was 31%; in the test on NCI-H322M lung, 49.9%; in the test with HOP-62 NSCLC, 12.6%; in the test with NCI-H460 lung, 8.77% (active); in the test with HOP-92 NSCLC it was 30.3%. In addition, the growth in the test with NCI-H522 lung was -6.97% (active); in the test on A549/ATCC NSCLC, 22.4%; in the test on 786-0 renal, 31.8%; in the test on COLO 205 colon it was -37.9% (active); in the test with DU-145 prostate, 9.58% (active); with K-562 leukemia it was 6.62% (active). The growth in the test with MALME-3M melanoma is 78.4%; in the test on MDA-MB-231 breast, 11.2%; in the test on RXF 393 renal it was 31.8%; with SF-268 CNS, 20.9%; in the test on SF-295 CNS, -1.24% (active); with SF-539 CNS, -12.9% (active). The growth is 53.4% in the test on UACC-257 melanoma and 4.31% (active) in the test on M14 melanoma.
Regarding `CCCCCCCCCCCCCCCC[n+]1ccccc1`, the growth is -38.3% (active) and -24.8% (active) in the test on NCI-H23 lung; -77.3% (active) and -0.958% (active) in the test on NCI-H226 lung; 11.4% and 40.2% in the test with NCI-H322M lung; -84.4% (active) and -49.3% (active) in the test on HOP-62 NSCLC; -88.3% (active) and -83.1% (active) in the test with NCI-H460 lung; -48.4% (active) and -41.7% (active) in the test with HOP-92 NSCLC. In addition, the growth is -57.3% (active) and -67.7% (active) with NCI-H522 lung; -61.4% (active) with A549/ATCC NSCLC; -73% (active) and -92.8% (active) with 786-0 renal; -77.6% (active) and -71.5% (active) in the test on COLO 205 colon; -74.4% (active) and -12.9% (active) in the test on DU-145 prostate; -44.3% (active) and 0.871% (active) with K-562 leukemia. Further, the growth is -56.5% (active) and -38% (active) in the test with MALME-3M melanoma; -40.7% (active) and -32.7% (active) in the test on MDA-MB-231 breast; -86.7% (active) with RXF 393 renal; -58.9% (active) and -32.7% (active) in the test on SF-268 CNS; -69.1% (active) and -56.5% (active) in the test with SF-295 CNS; -70.3% (active) and -27.4% (active) in the test on SF-539 CNS. In addition, the growth was -52.2% (active) and -26.1% (active) with UACC-257 melanoma; -49% (active) and -77.5% (active) with M14 melanoma.
